Source: ChEMBL document CHEMBL3988442, “University of Dundee, Small-Polar-MMV Screening Library” (2021)
In all, about 48,000 compounds went through this assay and about 13,000 (27%) showed an effect of 50% or more. This is one part of the list.

What follows are compounds tested on Wolbachia pipientis (assay: Anti-Wolbachia Cell-Based Screen). Details: 5 µM.
Assay type: functional
Set-up: scale not given: in the data most compounds retested in dose-response had high values
With `COc1ccc(C)cc1S(=O)(=O)NCC(c1cccn1C)N(C)C` (stereo not given) the “Percent Effect” value was 4.095%.
`COc1ccc2c(=O)n(CC3CCNC3)ccc2c1OC` (stereo not given) was tested, and the “Percent Effect” value was 10.36%.
With `COc1ccc(C(=O)Cn2cnnc2[S+](C)[O-])cc1Cl` (stereo not given) the “Percent Effect” value was -30.86%.
`CC(C)CC(=O)N1CC(=O)c2sc(NC3CCCCC3)nc2C1` was tested, and the “Percent Effect” value was 104.9%.
In the case of `C=C(C)COc1ccc(C(=O)NCC2CC(CC)=NO2)cc1` (stereo not given), the “Percent Effect” value is reported as 5.055%.
With `CCN(CCSc1ccccc1)C(=O)c1cn([C@H]2CC[C@@H](N)CC2)nn1` the “Percent Effect” value was -3.362%.
For `Cn1ccc(C(=O)N2CCCC(Cc3cnc4ccccc4c3)C2)n1` (stereo not given), the “Percent Effect” value was 126.8%.
With `CC1CCN(C(=O)c2cc(NC(=O)c3ccccc3)n(C)n2)CC1` the “Percent Effect” value was 70.66%.
For `CCc1cnc(C)nc1NCCNc1nc(C)cc(=O)[nH]1`, the “Percent Effect” value was -6.452%.
With `CC1=N[C@@]2(CC[C@@H]3CN(CC(C)C)C[C@@H]32)C(=O)N1C.O=C(O)C(F)(F)F` the “Percent Effect” value was 8.258%.
In the case of `O=C(O)C(F)(F)F.O=C([C@@H]1C[C@@H]2CCN(C3CCOCC3)C[C@H]2O1)N1CCOCC1`, the “Percent Effect” value is reported as 89.37%.
For `CC(=O)N1CCN([C@@H]2CCC[C@@H](N(C)C(=O)C3CC3)[C@H]2O)CC1`, the “Percent Effect” value was 98.54%.
With `O=C(c1cc2c(s1)CCN2C(=O)C1CC1)N1CCCC1` the “Percent Effect” value was -2.581%.
In the case of `CC1COCCN1C(=O)COc1ccc(Oc2ccccn2)cc1` (stereo not given), the “Percent Effect” value is reported as 102.9%.
With `Cc1nc(CN2CCCN(C(=O)c3c(C)oc(C)c3C)CC2)cs1` the “Percent Effect” value was 108.1%.
For `Cc1n[nH]c(C)c1CN1CC[C@@H]2[C@@H](CCC(=O)N2CCc2c[nH]cn2)C1`, the “Percent Effect” value was -6.371%.
With `CO[C@H]1C[C@@H]2CN(C(=O)Cc3ccc(C)s3)C[C@@H]2C1` the “Percent Effect” value was 123.2%.
For `[O-][S+](CCN1CCc2[nH]nc(C(F)(F)F)c2C1)c1ccccc1` (stereo not given), the “Percent Effect” value was -3.726%.
For `CCCn1[nH]cc/c1=N\C(=O)CN1CCCC1Cn1cccn1` (stereo not given), the “Percent Effect” value was -1.433%.
For `CCc1nc(C2CCCN2Cc2nc(C3CC3)no2)no1` (stereo not given), the “Percent Effect” value was -2.971%.
With `O=C(O)C(F)(F)F.O=C([C@H]1C[C@@H]2[C@@H](C1)OCCN2CC1CC1)N1CCCC1` the “Percent Effect” value was -8.225%.
For `CCN1CC(C(=O)N2CC(Oc3ccccc3Cl)C2)CCC1=O` (stereo not given), the “Percent Effect” value was -27.16%.
`Cc1nc(=O)c2ccccc2n1C1=CCN(CC(=O)NC(C)C)CC1` was tested, and the “Percent Effect” value was 121.8%.
For `Nc1ncnc2nc(C3CCN(C(=O)Cc4ccccc4)C3)ccc12` (stereo not given), the “Percent Effect” value was 78.69%.
For `Nc1cc(O)nc(CCNC(=O)CC[C@@H]2CCCN3CCCC[C@H]23)n1`, the “Percent Effect” value was -22.38%.
`Clc1ccccc1-c1nc(CNCCn2cccn2)cs1` was tested, and the “Percent Effect” value was -5.873%.
In the case of `Cc1nc(C)n(CC2CCCN2CC(=O)Nc2nncs2)n1` (stereo not given), the “Percent Effect” value is reported as -3.74%.
In the case of `CNc1nc(C)c(C(=O)N2CCCCC2CCc2ccc(O)cc2)s1` (stereo not given), the “Percent Effect” value is reported as -31.11%.
`Cl.O=S1(=O)CCC(NCCn2cncc2-c2ccc3c(c2)CCCO3)C1` (stereo not given) was tested, and the “Percent Effect” value was 81.24%.
With `COc1cc(CN2CC(=O)N(c3ccc(C)cc3)CC2C)cc(OC)c1` (stereo not given) the “Percent Effect” value was -3.228%.
In the case of `Cc1nn(C)c(N(C)C)c1CNC(C)c1cccnc1` (stereo not given), the “Percent Effect” value is reported as 9.889%.
`COCCSc1ccc(C(C)NC(=O)Nc2cn[nH]c2)cc1` (stereo not given) was tested, and the “Percent Effect” value was -2.849%.
For `Cc1c(C2CCCN(C(=O)c3cccnc3)C2)n2c(nc1=O)CCC2` (stereo not given), the “Percent Effect” value was 104.3%.
In the case of `Cc1cc(C(=O)NCc2ccc(N3CCCC(C(N)=O)C3)cc2)no1` (stereo not given), the “Percent Effect” value is reported as -5.438%.
With `O=C(Nc1ccccn1)C1=NN(c2ccccc2)C(=O)CN1` the “Percent Effect” value was -0.4273%.
With `COc1ccc2c(C)c(C(=O)NCC3CN(S(C)(=O)=O)CCO3)oc2c1` (stereo not given) the “Percent Effect” value was -45.67%.
`COc1ncccc1CNCc1c(C)nn(C)c1N(C)C` was tested, and the “Percent Effect” value was 96.94%.
`CC(NC(=O)Cn1cccn1)c1cccnc1` (stereo not given) was tested, and the “Percent Effect” value was -3.155%.
`N#CCCCS(=O)(=O)NC(=O)c1ccccc1F` was tested, and the “Percent Effect” value was -12.54%.
With `CN1CCOC[C@H]1c1nc(-c2ccc(F)cc2F)c[nH]1` the “Percent Effect” value was 2.014%.
`CS(=O)(=O)N1CCC[C@H]1c1ncnn1-c1ccc2c(c1)OCO2` was tested, and the “Percent Effect” value was 23.33%.
`CC(NCc1ccc(Cl)o1)c1nnc2n1CCCC2` (stereo not given) was tested, and the “Percent Effect” value was -1.685%.
With `CN1C(=O)C(C)(C)COc2ccc(NS(=O)(=O)Cc3ccccc3)cc21` the “Percent Effect” value was 99.35%.
In the case of `CCN(CC)CC[C@H]1CN(C(=O)CC(C)(C)C)CC[C@H]1CC(=O)O`, the “Percent Effect” value is reported as -10.9%.
`CC(C)CN1CCS(=O)(=O)[C@@H]2CCN(S(=O)(=O)CC(C)C)CC[C@@H]21.O=C(O)C(F)(F)F` was tested, and the “Percent Effect” value was -0.8095%.
For `CS(=O)(=O)Nc1ccc(CNC(=O)CN2CCc3ccccc32)cc1`, the “Percent Effect” value was 8.101%.
In the case of `CCNC(=O)C1CCCN(c2ccc3ccc(F)cc3n2)C1` (stereo not given), the “Percent Effect” value is reported as 95.98%.
`CN1CCCc2cc(CNC(=O)c3cccnc3O)ccc21` was tested, and the “Percent Effect” value was 90.33%.
In the case of `Cc1cc(NC2CCCN(Cc3ccc(F)cc3)C2)n2nc(C)cc2n1` (stereo not given), the “Percent Effect” value is reported as 43.11%.
`CC(Sc1nnnn1C1CCOCC1)C(=O)NC1CCCCC1` (stereo not given) was tested, and the “Percent Effect” value was -2.14%.
For `CS(=O)(=O)CCSC1CCN(c2ccccc2F)C1=O` (stereo not given), the “Percent Effect” value was -0.4258%.
`COC(CNC(=O)c1ccoc1)c1cccc(Cl)c1` (stereo not given) was tested, and the “Percent Effect” value was -9.296%.
For `CCS(=O)(=O)N1CCC2(CCN(Cc3ccc(C)o3)C2)C1` (stereo not given), the “Percent Effect” value was -25.86%.
In the case of `Cc1nc(NC2CCCC2)cc(C2CCN2C(=O)c2ccccn2)n1` (stereo not given), the “Percent Effect” value is reported as 140.6%.
In the case of `CC(C)CN1CCN(C(=O)c2cc(=O)c3ccccc3[nH]2)CC1`, the “Percent Effect” value is reported as -0.8051%.
`O=C(CC1CCCCC1)N1CCC(O)(C(F)(F)F)C1` (stereo not given) was tested, and the “Percent Effect” value was -0.05196%.
`COc1ncnc(N)c1CNCC(C)SC` (stereo not given) was tested, and the “Percent Effect” value was 4.865%.
In the case of `Cc1cc(C)n(CC2CCCCN2CCCS(=O)(=O)N(C)C)n1` (stereo not given), the “Percent Effect” value is reported as 4.04%.
In the case of `Cc1cccc(OC2CCN(C(=O)NCc3cc[nH]n3)CC2)c1C`, the “Percent Effect” value is reported as -1.831%.
With `CCN(CC)c1ccc(NS(=O)(=O)c2cncc(F)c2)cn1` the “Percent Effect” value was -6.269%.
For `Cc1nc([C@@H]2C[C@H]3CN(Cc4ccc5c(c4)OCO5)C[C@H]3O2)no1`, the “Percent Effect” value was -16.45%.
With `CCOC1CCCN(C(=O)c2sccc2-n2cnnn2)C1` (stereo not given) the “Percent Effect” value was -3.669%.
For `CNC(=O)C1CN(C(=O)c2cccnc2)CCN(S(C)(=O)=O)C1` (stereo not given), the “Percent Effect” value was 102.1%.
For `CN(C)C(=O)NC[C@@H]1OC[C@H]2CN(Cc3cccc(F)c3)CC[C@H]21.O=C(O)C(F)(F)F`, the “Percent Effect” value was -1.144%.
For `Cc1noc(C2CCN(c3oc(C)nc3C#N)CC2)n1`, the “Percent Effect” value was -7.205%.
For `COc1cccc(C(CO)NC(=O)Cc2cccc(C)c2)c1` (stereo not given), the “Percent Effect” value was -8.321%.
`Cc1n[nH]c(C)c1NC(=O)CN1CCn2c(nnc2C(C)C)C1` was tested, and the “Percent Effect” value was -1.446%.
For `O=C(c1cc(C2CC2)nc2onc(-c3ccccc3)c12)N1CC(O)C1`, the “Percent Effect” value was 1.744%.
With `CC(=O)N1CCO[C@@H]2CN(S(=O)(=O)C3CC3)CC[C@@H]2C1` the “Percent Effect” value was 114.1%.
`Cc1nc2n(n1)CC(NCc1nc(C)c(C)o1)CC2` (stereo not given) was tested, and the “Percent Effect” value was -8.158%.
For `COC1CCN(C(=O)c2csc(-c3ccccc3F)n2)CC1`, the “Percent Effect” value was 15.42%.
`Cc1csc(CCCNC(=O)[C@H]2CNC[C@@H](C(=O)N3CCCC3)C2)n1` was tested, and the “Percent Effect” value was 5.026%.
In the case of `CC1=C[C@@H](CNS(C)(=O)=O)[C@H](C(C)C)C[C@H]1CC(=O)NCCN(C)C`, the “Percent Effect” value is reported as 5.044%.
For `CCc1ncnc(N2CCOCC2C2CC2)c1F` (stereo not given), the “Percent Effect” value was 106.4%.
For `C[C@@H]1CN(S(=O)(=O)N2CCCC2)C[C@@]1(O)C1CC1`, the “Percent Effect” value was -6.629%.
For `CCN1CCN(c2ncc(-c3cc(C)no3)c(-c3ccc(C)s3)n2)CC1`, the “Percent Effect” value was -7.299%.
For `Cc1csc2cc(C(=O)NC3CC3)cnc12`, the “Percent Effect” value was 125.4%.
In the case of `CC[C@@H]1N(CC2CC2)CCC[C@]12CCC(=O)N2CCOC.O=C(O)C(F)(F)F`, the “Percent Effect” value is reported as -7.54%.
For `COc1ccc(CN2C[C@@H]3CCCO[C@@H]3[C@H](NS(C)(=O)=O)C2)cc1.O=C(O)C(F)(F)F`, the “Percent Effect” value was -19.78%.
`CCCn1nc2c(cc1=O)CN(Cc1c(C)noc1C)CC2` was tested, and the “Percent Effect” value was -3.39%.
`COC[C@]12COC[C@H]1CN(C(=O)C1CCSCC1)C2` was tested, and the “Percent Effect” value was -5.007%.
For `Cn1ccnc1CNc1ccc(F)c(N2CCCS2(=O)=O)c1`, the “Percent Effect” value was 0.7519%.
`N[C@H]1CN(Cc2cnc(N3CCCC3)nc2)C[C@@H]1C1CC1` was tested, and the “Percent Effect” value was -16.17%.
In the case of `COC(=O)[C@H]1C[C@@H](O)CCN1S(=O)(=O)c1cc(C)c(Cl)cc1C`, the “Percent Effect” value is reported as -11.31%.
`CC(=O)N(Cc1ncc(C)o1)C1CCN(Cc2ccccc2F)C1` (stereo not given) was tested, and the “Percent Effect” value was 139.2%.
For `Cn1cccc1CN1CCC2(CCCN(C(=O)Cc3cccnc3)C2)C1` (stereo not given), the “Percent Effect” value was 5.928%.
For `Cc1cccc(C)c1OCCNC(=O)C[S+]([O-])C1CCCC1` (stereo not given), the “Percent Effect” value was 0.9364%.
For `O=C(O)C(F)(F)F.O=C(c1ccco1)N1CCCC2(CN(Cc3ccsc3)CCO2)C1` (stereo not given), the “Percent Effect” value was 0.02281%.
With `CC(C)NC(=O)N[C@H]1C[C@@H](c2nc(-c3ccc(F)cc3)no2)N(C)C1` the “Percent Effect” value was -4.692%.
`O=C(CC1CCCO1)N1CCCN(c2cccnn2)CC1` (stereo not given) was tested, and the “Percent Effect” value was 79.43%.
With `Cc1nc2c(c(=O)n1C)CCN(C(=O)CCc1ccccn1)CC2` the “Percent Effect” value was -4.884%.
`CC(Nc1ccc(CCN2CCOCC2)cc1)C(=O)N(C)CCC#N` (stereo not given) was tested, and the “Percent Effect” value was 7.396%.
With `CC(C)N1CCC(CNCc2c[nH]nc2C(C)(C)C)C1` (stereo not given) the “Percent Effect” value was 9.105%.
In the case of `CCc1ccc(CN2CC[C@H]3[C@H]2CC(=O)N3Cc2cccc(C)n2)o1.O=C(O)C(F)(F)F.O=C(O)C(F)(F)F`, the “Percent Effect” value is reported as 105.5%.
In the case of `Cn1ccnc1C1(O)CCCN(Cc2ccncc2)CC1` (stereo not given), the “Percent Effect” value is reported as 94.34%.
